Each structure is given as a SMILES string. Inconclusive results are not listed. Active and inactive are the calls of the source. The calls were made as follows, unless noted: active = hit-call score of the fitted dose curve at least 0.9, where 1 is the maximum; inactive = score below 0.9.

Outcome and AC50 data for four compounds are collected here from PubChem BioAssay (EPA / NIEHS).

Test [1] concerns the target Aryl hydrocarbon receptor (Homo sapiens) (UniProt P35869). As to the kind of experiment: ATG_Ahr_CIS: Attagene CIS-FACTORIAL HepG2 Assay for human Aryl Hydrocarbon Receptor (Ahr) (AID 2282930). The settings on record: HepG2 AhR cis-factorial reporter transcription; actives raise or lower the signal. The method in brief:
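Values derive from bidirectional fitting against DMSO negative control. Underlying signal: cis-element reporter mRNA in transiently transfected HepG2, harvested 24 h post-dose and measured by RT-PCR plus capillary electrophoresis.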

The nature of test [2]: ATG_BRE_CIS: Attagene CIS-FACTORIAL HepG2 Assay for human Bone Morphogenetic Protein (BMP) Response Element (BRE) (AID 2282933). As to conditions: HepG2 BMP response element reporter, Attagene transcription factor profiling; actives raise or lower the signal. Summed up:
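A HepG2 multiplex reporter system measured inducible reporter mRNA 24 h post-dosing. Detection: RT-PCR, 6-FAM primer extension, HpaI digestion, capillary electrophoresis. Activity fitted bidirectionally relative to DMSO.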

The nature of test [3]: ATG_M_61_CIS: Attagene CIS-FACTORIAL HepG2 Assay for M61 Transcription Factor (Internal Marker) (AID 2282937). As to conditions: HepG2 Attagene CIS-FACTORIAL M61 internal marker reporter; actives raise or lower the signal. Summed up:
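Fluorescence from labelled cDNA fragments, separated by capillary electrophoresis, quantifies reporter induction. HepG2 cells bearing transiently transfected cis-promoter MRTUs were incubated with test chemical for 24 h; DMSO defined baseline for gain/loss fitting.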

A short description of test [4]: ATG_EGR_CIS: Attagene CIS-FACTORIAL HepG2 Assay for human Early Growth Response 1 (EGR1) (AID 2282938). As to conditions: HepG2 Attagene CIS-FACTORIAL EGR reporter mRNA; actives raise or lower the signal. The method in brief:
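Cell-based multiplex transcription assay: HepG2 carrying transfected cis-element reporter units, 24 h chemical treatment. Fluorescence from capillary electrophoresis of RT-PCR products gives mRNA levels; fitting is bidirectional relative to DMSO.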

Test [5] is described as follows: ATG_GRE_CIS: Attagene CIS-FACTORIAL HepG2 Assay for human Glucocorticoid Response Elements (GRE) (AID 2282947). The settings on record: HepG2 GRE cis-reporter, Attagene multiplex mRNA; actives raise or lower the signal. Summed up:
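Cells (HepG2) bearing transfected cis-promoter reporter transcription units were treated with chemical for 24 hours. Reporter mRNA was measured via RT-PCR with capillary electrophoresis, and activity was fitted in both directions relative to DMSO.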

A short description of test [6]: ATG_M_06_CIS: Attagene CIS-FACTORIAL HepG2 Assay for M06 Transcription Factor (Internal Marker) (AID 2282950). As to conditions: HepG2 Attagene CIS-FACTORIAL M06 internal marker reporter; actives raise or lower the signal. Summed up:
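Cells (HepG2, transiently carrying cis-driven reporter units) receive chemical for 24 h before RNA isolation. Reporter cDNA is PCR-amplified, FAM-labelled by primer extension, HpaI-digested and sized on a capillary analyser.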

Test [7] deals with Hypoxia-inducible factor 1-alpha (Homo sapiens) (UniProt Q16665). As to the kind of experiment: ATG_HIF1a_CIS: Attagene CIS-FACTORIAL HepG2 Assay for human Hypoxia Inducible Factor 1 (HIF1A) (AID 2282951). As to conditions: HepG2 Attagene cis-factorial HIF1a reporter transcription; actives raise or lower the signal. Summed up:
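In this multiplexed cell assay, HepG2 cells bearing transfected cis reporters are dosed for 24 h and reporter mRNA is read by RT-PCR plus capillary electrophoresis; signal increases and decreases are both scored against DMSO.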

Test [8] is described as follows: ATG_MRE_CIS: Attagene CIS-FACTORIAL HepG2 Assay for human Metal Responsive Element (MRE) (AID 2282954). The settings on record: HepG2 MRE cis-reporter transcription, Attagene multiplex; actives raise or lower the signal. Summed up: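 Cells were transfected with cis-promoter reporter transcription units, then dosed for 24 h. RNA was reverse-transcribed, amplified, fluorescently labelled and resolved by capillary electrophoresis, and activity was fitted in both directions relative to DMSO.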

The nature of test [9]: ATG_TGFb_CIS: Attagene CIS-FACTORIAL HepG2 Assay for human Transforming Growth Factor (TGF) (AID 2282967). As to conditions: HepG2 Attagene CIS TGFb reporter, mRNA transcription; actives raise or lower the signal. Summed up:
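Liver HepG2 line, cis-factorial reporter panel, 24 h dosing. Quantitation: RT-PCR products labeled with 6-FAM, cut with HpaI, resolved by capillary electrophoresis; DMSO-referenced bidirectional analysis.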

The nature of test [10]: ATG_VDRE_CIS: Attagene CIS-FACTORIAL HepG2 Assay for human Vitamin D Receptor Element (VDRE) (AID 2282968). As to conditions: HepG2 VDRE cis-reporter transcription, actives raise or lower the signal. The method in brief: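 Steps: transfect HepG2 with multiple reporter transcription units; dose chemicals 24 h; isolate RNA; RT-PCR; label with 6-FAM primer extension; HpaI digest; capillary electrophoresis. Curves fitted both directions against DMSO.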

Test [11] has as its target Transcriptional activator Myb (Homo sapiens) (UniProt P10242). As to the kind of experiment: ATG_Myb_CIS: Attagene CIS-FACTORIAL HepG2 Assay for human Myeloblastosis (Myb) Proto-Oncogene Transcription Factor (AID 2282986). As to conditions: HepG2 Attagene CIS-FACTORIAL Myb reporter transcription; actives raise or lower the signal. The method in brief:
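Fluorescence signals from capillary electrophoresis of RT-PCR-amplified reporter cDNA give the read-out. Cells: HepG2 transfected with multiple cis-regulated reporter units. Exposure lasts 24 hours; DMSO defines baseline for gain or loss of signal.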

For test [12], the target named is Nuclear respiratory factor 1 (Homo sapiens) (UniProt Q16656). As to the kind of experiment: ATG_NRF1_CIS: Attagene CIS-FACTORIAL HepG2 Assay for human Nuclear Respiratory Factor 1 (NRF1) Orphan Gene (AID 2282987). The settings on record: HepG2 NRF1 cis-element reporter, Attagene multiplex; actives raise or lower the signal. The method in brief:
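Transcriptional reporter readout, one component of a 52-endpoint multiplexed HepG2 panel. Exposure 24 h; mRNA detected via RT-PCR and fluorescent capillary electrophoresis; fitting in both directions against DMSO.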

Test [13] is described as follows: ATG_NFI_CIS: Attagene CIS-FACTORIAL HepG2 Assay for human Nuclear Factor I (NFI) (AID 2282989). As to conditions: HepG2 cis-regulatory reporter, NFI response element transcription; actives raise or lower the signal. The method in brief:
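Transfected HepG2 liver cells, exposed 24 h, supplied total RNA for oligo(dT) reverse transcription and reporter-specific PCR. Labelled, HpaI-cut fragments were sized by capillary electrophoresis; DMSO set the baseline for bidirectional fitting.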

The target of test [14] is Myc proto-oncogene protein (Homo sapiens) (UniProt P01106). The test can be described thus: ATG_Myc_CIS: Attagene CIS-FACTORIAL HepG2 Assay for human Myelocytomatosis (Myc) Proto-Oncogene Transcription Factor (AID 2282990). The settings on record: HepG2, Attagene cis-reporter transcription factor activity; actives raise or lower the signal. The method in brief: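 Multiplexed cis-reporter transcription in HepG2 cells after 24 h chemical treatment. Reporter mRNA measured by RT-PCR and capillary electrophoresis fluorescence; activity fitted bidirectionally against DMSO control.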

Test [15] is described as follows: ATG_NF_kB_CIS: Attagene CIS-FACTORIAL HepG2 Assay for human Nuclear Factor Kappa B (NF-kB) (AID 2282991). As to conditions: HepG2 Attagene cis-factorial NF-kB reporter mRNA; actives raise or lower the signal. Summed up: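 HepG2, transient multi-reporter transfection, cis promoter elements (endogenous TFs). 24 h exposure. Total RNA → RT → PCR → 6-FAM label → HpaI → CE. Gain/loss vs DMSO.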

Test [16] is described as follows: ATG_NRF2_ARE_CIS: Attagene CIS-FACTORIAL HepG2 Assay for human Nuclear Factor Erythroid 2 Related Factor 2 (NFR2) response to Antioxidant Response Elements (ARE) (AID 2282992). The settings on record: HepG2 Attagene ARE/NRF2 reporter, transcription factor activity; actives raise or lower the signal. The method in brief: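 Fluorescence intensity of reporter-specific cDNA fragments, separated by capillary electrophoresis, reflects mRNA induction in transfected HepG2 cells at 24 h. Activity is fitted bidirectionally, DMSO serving as baseline.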

The nature of test [17]: ATG_Oct_MLP_CIS: Attagene CIS-FACTORIAL HepG2 Assay for human Octamer-Binding Transcription Factor (Oct) (AID 2282993). The settings on record: HepG2 Attagene cis-factorial Oct reporter, mRNA; actives raise or lower the signal. The method in brief:
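Using HepG2 cells bearing transfected cis-reporter constructs, mRNA induction was read after 24 h by fluorescent RT-PCR and capillary electrophoresis, with DMSO defining baseline for gain- or loss-of-signal fits.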

For test [18], the target named is Cellular tumor antigen p53 (Homo sapiens) (UniProt P04637). The test can be described thus: ATG_p53_CIS: Attagene CIS-FACTORIAL HepG2 Assay for human p53 Transcription Factor (AID 2282994). The settings on record: HepG2 p53 cis-element reporter, Attagene mRNA; actives raise or lower the signal. Summed up:
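Transiently transfected HepG2 (multiple cis reporter transcription units); exposure 24 h; reporter RNA via RT-PCR, 6-FAM extension, 2 h HpaI digest at 37 C, CE detection; DMSO baseline.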

The target of test [19] is Nuclear receptor subfamily 1 group I member 2 (Homo sapiens) (UniProt O75469). As to the kind of experiment: ATG_PXR_TRANS: Attagene TRANS-FACTORIAL HepG2 Assay for human Pregnane X Receptor (PXR) (AID 2283008; active = hit-call score of the fitted dose curve at least 0.9, where 1 is the maximum). Summed up: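 Transient HepG2 transfectants carrying multiplexed reporter transcription units; PXR activity read through a Gal4 chimera. 24 h exposure. RT-PCR/CE fluorescence; upward curve fit referenced to DMSO.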

Test [20] is described as follows: ATG_XTT_Cytotoxicity: Cytotoxicity Assessment in the Attagene TRANS-FACTORIAL HepG2 Assay (AID 2283584; active = hit-call score of the fitted dose curve at least 0.9, where 1 is the maximum). Summed up:
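Viability endpoint from XTT after 24 h chemical exposure of reporter-transfected human HepG2 liver cells; signal loss fitted relative to DMSO negative control.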

Chain of Transcriptional activator Myb (Homo sapiens) (P10242 whole entry, looked up): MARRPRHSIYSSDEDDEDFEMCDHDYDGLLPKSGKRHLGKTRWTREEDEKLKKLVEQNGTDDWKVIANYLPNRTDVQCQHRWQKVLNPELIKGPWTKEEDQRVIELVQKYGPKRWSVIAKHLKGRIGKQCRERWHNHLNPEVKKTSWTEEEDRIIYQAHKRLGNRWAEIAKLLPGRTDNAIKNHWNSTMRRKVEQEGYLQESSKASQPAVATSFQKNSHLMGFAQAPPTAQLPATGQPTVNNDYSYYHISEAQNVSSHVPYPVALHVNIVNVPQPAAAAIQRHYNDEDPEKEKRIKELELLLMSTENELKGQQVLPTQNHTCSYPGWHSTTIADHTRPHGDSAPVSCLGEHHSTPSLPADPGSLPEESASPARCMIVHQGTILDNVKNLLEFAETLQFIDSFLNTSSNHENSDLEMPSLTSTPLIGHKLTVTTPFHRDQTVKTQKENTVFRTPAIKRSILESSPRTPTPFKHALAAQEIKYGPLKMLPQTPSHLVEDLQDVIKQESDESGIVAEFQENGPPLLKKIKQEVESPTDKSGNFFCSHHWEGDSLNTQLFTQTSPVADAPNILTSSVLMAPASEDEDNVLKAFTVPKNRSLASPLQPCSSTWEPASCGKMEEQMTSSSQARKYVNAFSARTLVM
Chain of Hypoxia-inducible factor 1-alpha (Homo sapiens) (Q16665 whole entry, looked up): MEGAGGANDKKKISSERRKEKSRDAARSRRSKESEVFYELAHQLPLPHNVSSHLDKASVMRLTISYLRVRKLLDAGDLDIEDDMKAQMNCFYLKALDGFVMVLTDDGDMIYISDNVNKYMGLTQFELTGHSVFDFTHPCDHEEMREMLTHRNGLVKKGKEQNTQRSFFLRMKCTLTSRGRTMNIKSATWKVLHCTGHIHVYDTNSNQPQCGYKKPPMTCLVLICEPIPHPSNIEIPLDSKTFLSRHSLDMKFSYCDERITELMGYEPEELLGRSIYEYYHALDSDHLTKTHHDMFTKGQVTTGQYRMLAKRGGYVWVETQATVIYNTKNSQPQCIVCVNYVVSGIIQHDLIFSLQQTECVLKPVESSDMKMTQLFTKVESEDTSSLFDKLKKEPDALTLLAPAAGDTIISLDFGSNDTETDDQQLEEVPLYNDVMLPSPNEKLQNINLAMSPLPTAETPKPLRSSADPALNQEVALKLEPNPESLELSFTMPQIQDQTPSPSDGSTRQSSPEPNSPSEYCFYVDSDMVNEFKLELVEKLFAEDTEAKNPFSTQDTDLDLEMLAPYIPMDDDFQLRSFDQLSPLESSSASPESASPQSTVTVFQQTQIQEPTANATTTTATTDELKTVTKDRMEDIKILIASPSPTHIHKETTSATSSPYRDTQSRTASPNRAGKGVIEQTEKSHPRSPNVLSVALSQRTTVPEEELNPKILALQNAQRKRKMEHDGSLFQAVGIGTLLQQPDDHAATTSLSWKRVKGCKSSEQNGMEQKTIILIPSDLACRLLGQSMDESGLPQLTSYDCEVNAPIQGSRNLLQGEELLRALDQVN
Chain of Nuclear receptor subfamily 1 group I member 2 (Homo sapiens) (O75469 whole entry, looked up, the tested form may be a part): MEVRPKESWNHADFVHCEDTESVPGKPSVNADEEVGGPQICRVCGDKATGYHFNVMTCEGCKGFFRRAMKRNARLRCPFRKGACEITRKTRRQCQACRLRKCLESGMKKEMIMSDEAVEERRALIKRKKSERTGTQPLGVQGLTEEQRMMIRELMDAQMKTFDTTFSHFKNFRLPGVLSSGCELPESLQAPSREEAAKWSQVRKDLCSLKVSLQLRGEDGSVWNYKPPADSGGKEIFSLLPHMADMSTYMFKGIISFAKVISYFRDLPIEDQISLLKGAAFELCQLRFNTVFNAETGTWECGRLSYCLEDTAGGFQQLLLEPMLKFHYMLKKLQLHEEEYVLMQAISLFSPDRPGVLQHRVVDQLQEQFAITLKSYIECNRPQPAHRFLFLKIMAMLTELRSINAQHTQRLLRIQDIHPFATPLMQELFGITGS
Chain of Aryl hydrocarbon receptor (Homo sapiens) (P35869 whole entry, looked up): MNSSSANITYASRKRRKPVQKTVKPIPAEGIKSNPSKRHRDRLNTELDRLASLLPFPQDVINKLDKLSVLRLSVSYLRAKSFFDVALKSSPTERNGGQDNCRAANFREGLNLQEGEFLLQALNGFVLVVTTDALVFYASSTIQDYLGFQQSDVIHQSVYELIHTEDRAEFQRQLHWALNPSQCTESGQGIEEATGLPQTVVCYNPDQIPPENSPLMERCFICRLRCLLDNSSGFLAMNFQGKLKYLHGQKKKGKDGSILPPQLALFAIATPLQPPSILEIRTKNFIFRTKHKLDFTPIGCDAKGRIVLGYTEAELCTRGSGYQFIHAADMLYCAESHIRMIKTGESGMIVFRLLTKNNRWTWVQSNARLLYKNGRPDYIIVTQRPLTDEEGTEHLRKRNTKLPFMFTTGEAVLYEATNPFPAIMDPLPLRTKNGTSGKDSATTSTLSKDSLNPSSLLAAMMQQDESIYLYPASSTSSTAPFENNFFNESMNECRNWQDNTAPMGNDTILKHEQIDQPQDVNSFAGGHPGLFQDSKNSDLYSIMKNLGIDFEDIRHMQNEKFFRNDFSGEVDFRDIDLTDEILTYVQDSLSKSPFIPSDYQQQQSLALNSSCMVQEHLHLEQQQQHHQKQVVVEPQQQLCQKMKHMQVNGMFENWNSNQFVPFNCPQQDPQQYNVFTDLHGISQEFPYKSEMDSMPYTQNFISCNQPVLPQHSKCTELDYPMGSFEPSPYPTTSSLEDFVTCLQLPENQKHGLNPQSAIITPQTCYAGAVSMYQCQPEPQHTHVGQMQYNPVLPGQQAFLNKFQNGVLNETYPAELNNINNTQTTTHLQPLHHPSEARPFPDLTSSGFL
Chain of Myc proto-oncogene protein (Homo sapiens) (P01106 whole entry, looked up): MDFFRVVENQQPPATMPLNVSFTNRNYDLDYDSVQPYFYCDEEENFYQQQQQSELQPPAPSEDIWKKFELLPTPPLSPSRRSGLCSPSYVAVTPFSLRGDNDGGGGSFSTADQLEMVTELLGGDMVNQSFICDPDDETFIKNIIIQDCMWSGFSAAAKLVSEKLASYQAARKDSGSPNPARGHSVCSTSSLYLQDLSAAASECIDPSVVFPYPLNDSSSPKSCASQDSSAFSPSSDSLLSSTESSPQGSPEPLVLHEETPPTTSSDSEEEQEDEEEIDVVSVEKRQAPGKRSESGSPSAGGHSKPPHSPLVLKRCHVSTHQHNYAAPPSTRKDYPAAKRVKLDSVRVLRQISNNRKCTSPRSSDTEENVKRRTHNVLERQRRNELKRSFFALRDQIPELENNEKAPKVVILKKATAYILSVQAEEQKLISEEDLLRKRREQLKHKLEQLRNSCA
Chain of Cellular tumor antigen p53 (Homo sapiens) (P04637 whole entry, looked up): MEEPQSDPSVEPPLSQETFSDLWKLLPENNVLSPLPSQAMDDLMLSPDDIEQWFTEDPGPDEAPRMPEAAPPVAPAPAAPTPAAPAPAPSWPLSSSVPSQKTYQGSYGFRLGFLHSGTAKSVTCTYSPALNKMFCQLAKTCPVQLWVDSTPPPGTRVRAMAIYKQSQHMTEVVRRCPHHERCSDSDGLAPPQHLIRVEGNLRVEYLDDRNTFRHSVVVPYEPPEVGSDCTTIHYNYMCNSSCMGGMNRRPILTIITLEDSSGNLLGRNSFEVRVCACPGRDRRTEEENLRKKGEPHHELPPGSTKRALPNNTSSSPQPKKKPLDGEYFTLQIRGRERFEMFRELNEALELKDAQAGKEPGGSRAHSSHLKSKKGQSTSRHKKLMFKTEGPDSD
Chain of Nuclear respiratory factor 1 (Homo sapiens) (Q16656 whole entry, looked up): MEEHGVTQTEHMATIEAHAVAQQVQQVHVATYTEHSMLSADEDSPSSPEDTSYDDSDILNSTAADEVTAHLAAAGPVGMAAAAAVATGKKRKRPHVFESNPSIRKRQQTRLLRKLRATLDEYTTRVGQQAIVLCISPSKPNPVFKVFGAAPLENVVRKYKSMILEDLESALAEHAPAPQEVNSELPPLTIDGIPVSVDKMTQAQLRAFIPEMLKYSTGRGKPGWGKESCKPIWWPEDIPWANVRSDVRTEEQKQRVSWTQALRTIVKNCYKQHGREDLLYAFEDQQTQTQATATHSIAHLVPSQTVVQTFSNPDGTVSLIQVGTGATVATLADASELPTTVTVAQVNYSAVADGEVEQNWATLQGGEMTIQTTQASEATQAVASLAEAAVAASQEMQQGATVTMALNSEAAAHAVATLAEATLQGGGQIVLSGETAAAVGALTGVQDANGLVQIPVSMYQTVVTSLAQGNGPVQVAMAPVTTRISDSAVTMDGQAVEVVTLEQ

As usually defined, the AC50 is the midpoint of the concentration-response curve, whichever way the signal moves. As for `ClCC(Cl)Cl`, the call in test [1], in [2], in test [3], in test [4], in [5] and in [6] was inactive. Further, the compound was classed as inactive in test [7], in test [8], in [9], in test [10], in test [11] and in [12]. The call in [13], in test [14], in test [15], in [16], in test [17] and in test [18] was inactive. Also, in [20], the result was inactive. Also, the AC50 in test [19] was 26.6 µM (active).

In the case of `C=Cc1cccc(CCl)c1`, the result in test [1], in test [2], in test [3], in [4], in test [6] and in test [7] was inactive. Also, the outcome in test [8], in test [11], in test [12], in [13], in [14] and in test [15] was inactive. Further, the outcome in [18] and in test [20] was inactive. The AC50 in [5] is 100 µM (active); in test [16], 22.4 µM (active); in [17] it was 46.2 µM (active).

Turning to `CC(C)(C)C(O)C(Oc1ccc(-c2ccccc2)cc1)n1cncn1` (stereo not given), the compound was called inactive in test [1], in [2], in [3], in test [5], in test [6] and in [7]. Moreover, the call in test [11], in [13], in test [14], in test [15], in test [17] and in [20] was inactive. The AC50 was 42 µM (active) in [8]; 0.672 µM (active) in test [9]; 9 µM (active) in test [10]; 41.6 µM (active) in test [16]; 44 µM (active) in [18]; 1.78 µM (active) in test [19].

Turning to `CC(C)(c1cc(Cl)c(O)c(Cl)c1)c1cc(Cl)c(O)c(Cl)c1`, the call in test [1], in [3], in test [5], in test [7], in test [9] and in test [13] was inactive. Further, the compound was classed as inactive in test [14], in test [16], in test [17] and in test [20]. For the same compound, the AC50 in test [10] was 27.2 µM (active); in [11], 47.8 µM (active); in test [15] it was 9 µM (active); in test [18] it was 52.1 µM (active); in test [19], 1.87 µM (active).
